An excerpt weighted towards active compounds, which were near 6.8% of everything screened.
Pf Dd2 inh: P. falciparum Dd2 growth inhibitors, primary screen, SYBR Green fluorescence, single dose replicates; activity change, % at 10 µM; AID 1159554, 2015; 72 h; hits give low values; 2.3% of 94,000 active; in the data active = activity change below about -80%; inconclusive = no clear call, values can overlap the other calls
C diff growth: C. difficile growth inhibitors, primary screen, HTS. Clostridium difficile clinical isolate growth, OD600, 24 h; hits give low values. growth activity, negative = inhibition, % at 16 µg/mL (by protocol). 0.25% of 86,000 active;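 active = mean growth activity at or below -80% and every replicate also at or below -80%; inconclusive = mean at or below -80% but some replicate above -80%; inactive = mean growth activity above -80%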;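 also: 0% = DMSO wells and -100% = levofloxacin 16 µg/mL wells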
T cruzi growth-1: T. cruzi intracellular proliferation inhibitors, primary screen, cell-based, beta-gal Tulahuen parasites, NIH3T3 host, luminescence; T. cruzi beta-gal in NIH3T3, GalScreen luminescence, 90 h; inhibition, % at 8.34 µM; 5.9% of 77,000 active; AID 624255, 2012;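 active = mean inhibition above about 93%, with at least 55% of replicates each passing it, limit read from the data, passing the limit was not always enough; inconclusive = only one of those two conditions holds; inactive = neither condition holds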
T cruzi growth-2: T. cruzi intracellular proliferation inhibitors, confirmation, cell-based, NIH3T3 host, beta-gal parasite, luminescence, cherry-pick; inhibition, % at 8.35 µM; AID 651739, 2012; 72% of 5,600 active; T. cruzi beta-gal in NIH3T3, GalScreen luminescence, 90 h; shares compounds with T cruzi growth-1;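 active = mean replicate inhibition above about 95% and at least 55% of replicates individually reaching it, limit read from the data; inconclusive = only one of the two criteria is met; inactive = neither criterion is met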
T cruzi growth-3: inhibitors of intracellular T. cruzi replication, confirmation, NIH3T3 host cells, beta-gal parasites, cherry-pick, set 2 | 21% of 5,600 active | AID 651740, 2012 | T. cruzi beta-gal in NIH3T3, GalScreen luminescence, 90 h | shares compounds with T cruzi growth-1 | inhibition, % at 2.09 µM;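 active = mean inhibition above about 95%, with at least 55% of replicates also reaching it, limit read from the data; inconclusive = meets just one of the two conditions; inactive = meets neither condition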;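 also: plate controls were neutral control median for no effect and positive control median for full effect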
NIH3T3 tox: cytotoxicity in mouse NIH/3T3 fibroblasts, confirmation, cytotoxicity control for T. cruzi proliferation inhibitor project, cell-based, cherry-pick, single point. shares compounds with T cruzi growth-1. NIH/3T3 viability, CellTiter-Glo ATP luminescence, 90 h. cytotoxicity (signal decrease), % at 8.35 µM. 14% of 5,600 active;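 active = mean signal decrease across replicates above about 35% based on untreated-well scatter, with enough replicates individually passing, limit read from the data; inconclusive = no rule stated though some were filed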;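 also: 0% = median of neutral control wells and 100% = median of positive control wells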
3T3 cytotox 2: NIH/3T3 fibroblast cytotoxicity, confirmation, cytotoxicity control, cell-based, cherry-pick, single point, set 2 | shares compounds with T cruzi growth-1 | NIH/3T3 viability, CellTiter-Glo ATP luminescence, 90 h | inhibition, % at 24.9 µM | 56% of 5,600 active | AID 651744, 2012;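 active = mean loss of cell viability signal at or above a set limit, and enough replicates individually reaching it; inconclusive = meets only the mean limit or only the replicate share; inactive = meets neither condition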;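 also: 0% = median of neutral control wells and 100% = median of positive control wells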
Active calls of the source: *; ? = inconclusive; . = not tested or not shown.

SMILES	Pf Dd2 inh	C diff growth	T cruzi growth-1	T cruzi growth-2	T cruzi growth-3	NIH3T3 tox	3T3 cytotox 2
C[C@@H]1CN([C@H](C)CO)S(=O)(=O)c2ccc(C#Cc3ccccc3F)cc2O[C@H]1CN(C)CC1CCOCC1	-15	0	.	.	.	.	.
COc1ccc(CN(C)C[C@@H]2Oc3ccc(NS(=O)(=O)c4cccs4)cc3CC(=O)N([C@H](C)CO)C[C@@H]2C)cc1	0	2	18	.	.	.	.
CN1c2ccc(-c3ccc(F)cc3)cc2[C@H]2[C@H](CCN2C(=O)Cc2cccnc2)[C@H]1CO	20	-4	?	92	55	-16	10
COCC(=O)N(C)C[C@H]1Oc2ncc(C#C[C@@H](C)O)cc2C(=O)N([C@@H](C)CO)C[C@H]1C	.	-1	10	.	.	.	.
CCCN(C)C[C@H]1Oc2cc(C#Cc3ccc(F)cc3)ccc2S(=O)(=O)N([C@H](C)CO)C[C@@H]1C	-8	5	31	.	.	.	.
C[C@H](CO)N1C[C@H](C)[C@@H](CN(C)Cc2ccc(C(F)(F)F)cc2)OCCCC[C@H](C)Oc2ccc(NC(=O)NC3CCCCC3)cc2C1=O	-19	-2	55	.	.	.	.
C[C@H](O)C#Cc1ccc2c(c1)O[C@@H](CN(C)Cc1cccnc1)[C@@H](C)CN([C@H](C)CO)S2(=O)=O	13	-7	44	.	.	.	.
CN(C)C(=O)c1cccc(-c2ccc(C3[C@@H]4CN(Cc5nccs5)C[C@H]3N4)cc2)c1 (some centres undefined)	-29	-9	.	.	.	.	.
Cc1ccc(S(=O)(=O)N(C)C[C@@H]2OCCCC[C@H](C)Oc3ccc(NC(=O)Cc4ccccc4)cc3C(=O)N([C@H](C)CO)C[C@@H]2C)cc1	-76	.	112*	101*	30	-21	?
COc1cccc(-c2ccccc2[C@@H]2[C@@H](CO)N(C(=O)Cc3ccccc3)[C@H]2C#N)c1	-17	12	.	.	.	.	.
C[C@H](CO)N1C[C@H](C)[C@@H](CN(C)C(=O)c2ccncc2)Oc2ncc(C#C[C@@H](C)O)cc2C1=O	14	-1	-16	.	.	.	.
CO[C@H]1CN(C)C(=O)c2cc(NC(=O)Cc3ccccc3)ccc2OC[C@@H](C)N(C(=O)c2ccccc2F)C[C@H]1C	-68	.	6	.	.	.	.
C[C@H](CO)N1C[C@H](C)[C@H](CN(C)Cc2ccc(C(=O)Nc3ccccc3N)cc2)Oc2ccc(NC(=O)Nc3ccc4c(c3)OCO4)cc2C1=O	-69	-2	99	.	.	.	.
COCCNC(=O)C[C@H]1CC[C@@H]2[C@H](COC[C@@H](O)CN2Cc2cccc(-c3ccncc3)c2)O1	9	9	109*	92	87	-3	3
Cc1noc(C)c1NC(=O)Nc1ccc2c(c1)C(=O)N(C)[C@@H]1CC[C@@H](CC(=O)NCc3ccc(Cl)cc3)O[C@H]1CO2	.	-5	51	.	.	.	.
O=C(Nc1ccccc1)N1C[C@@H]2[C@H](c3ccccc31)[C@H](CO)N2Cc1ccccc1Cl	-4	4	?	97*	42	11	6
C[C@H](CO)N1C[C@H](C)[C@@H](CN(C)Cc2ccc(-c3ccccc3)cc2)Oc2ccc(NC(=O)c3ccncc3)cc2CC1=O	-79	-9	125*	112*	82	19	106*
C[C@@H]1CN([C@@H](C)CO)C(=O)c2c(c3ccccc3n2C)-c2ccccc2CO[C@H]1CN(C)C(=O)Nc1ccnc(N2CCOCC2)c1	-63	-8	.	.	.	.	.
CO[C@@H]1CN(C)C(=O)c2cc(NC(=O)Nc3ccc(Cl)cc3)ccc2OC[C@H](C)NC[C@H]1C	-7	0	-48	.	.	.	.
C[C@H](CO)N1C[C@H](C)[C@@H](CN(C)C(=O)Nc2ccccc2F)Oc2cc(-c3cccc(C#N)c3)ccc2S1(=O)=O	-50	3	?	103*	51	41*	69*
C[C@@H]1CN([C@@H](C)CO)S(=O)(=O)c2ccc(C#Cc3ccccn3)cc2O[C@@H]1CN(C)Cc1ccc(F)cc1	-29	-7	100*	107*	87	38*	-7
CCCN1C[C@H](C)[C@@H](OC)CN(C)C(=O)c2cc(NC(=O)Nc3ccccc3F)ccc2OC[C@H]1C	-44	.	12	.	.	.	.
O=C(Nc1ccccc1)N1CCCCN2[C@H](C1)[C@@H](c1ccc(-c3ccccc3F)cc1)[C@@H]2CO	-11	29	73	.	.	.	.
O=C(C[C@@H]1CC[C@@H]2[C@H](COC[C@H](O)CN2C(=O)Nc2ccc(Cl)c(Cl)c2)O1)NCc1ccc(Cl)c(Cl)c1	-4	.	107*	100*	74	43*	103*
C[C@@H]1CN([C@H](C)CO)C(=O)c2cccc(NC(=O)Nc3ccccc3)c2O[C@H]1CN(C)Cc1ccc(C(F)(F)F)cc1	-35	4	63	.	.	.	.
SMILES	Pf Dd2 inh	C diff growth	T cruzi growth-1	T cruzi growth-2	T cruzi growth-3	NIH3T3 tox	3T3 cytotox 2
O=C(C[C@@H]1C=C[C@@H](NC(=O)Nc2ccccc2)[C@@H](CO)O1)NCc1cccc(F)c1	-5	4	-16	.	.	.	.
C[C@@H]1CN([C@H](C)CO)C(=O)c2cccc(NS(=O)(=O)c3ccccc3)c2O[C@@H]1CN(C)Cc1ccc(-c2ccccc2)cc1	-4	.	64	.	.	.	.
C[C@@H]1CCCCO[C@@H](CN(C)Cc2ccc(Cl)c(Cl)c2)[C@@H](C)CN([C@H](C)CO)C(=O)c2cc(NC(=O)CCC(F)(F)F)ccc2O1	-20	10	?	108*	82	-5	-18
C[C@@H]1CCCCO[C@@H](CN(C)C(=O)Nc2ccc(F)cc2)[C@@H](C)CN([C@H](C)CO)C(=O)c2cc(NC(=O)c3ccccc3)ccc2O1	-19	0	22	.	.	.	.
CO[C@@H]1CN(C)C(=O)c2ccc(NC(=O)C3CC3)cc2OC[C@@H](C)N(C)C[C@H]1C	10	.	.	.	.	.	.
COc1ccc(C#Cc2ccc3c(c2)O[C@H](CN(C)C(=O)NC2CCCCC2)[C@@H](C)CN([C@@H](C)CO)S3(=O)=O)cc1	-70	-8	?	109*	107*	8	64*
COc1ccc(C#Cc2ccc3c(c2)[C@@H]2[C@@H](CCN2C(=O)C2CCCCC2)[C@@H](CO)N3)cc1	-25	5	101*	101*	86	27	95*

Screens (PubChem BioAssay)
